Experimental findings from PubChem BioAssay AID493185 (National Center for Advancing Translational Sciences (NCATS), 2011) are described below.

Active and inactive are the calls of the source. Calls come from the whole dose curve; as a rule, active = well fitted activation curve with a large enough effect; inconclusive = small, poorly fitted or top-dose-only effect; inactive = no such curve, though single readings can be large or run the other way.

This assay in a line: Counterscreen for Identifying a Potential Treatment of Ataxia-Telangiectasia: Hit Validation. Note: 0% is about no effect. Conditions: cell-free AlphaLISA/AlphaScreen artifact counterscreen, PBS only, no cells; series mostly up to 76.9 µM; activation: at the top concentration. In a few lines:
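Cell-free AlphaLISA counterscreen: compounds (up to 76.7 uM final) in PBS with detection mix of anti-pKAP1 and anti-KAP1 antibodies on donor/acceptor beads plus lysis buffer, incubated 6 hr at 25C before AlphaScreen read.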
Take `CSc1nc2ccccc2nc1N(C)S(=O)(=O)c1ccc(C)cc1`: the “activation” value was 19.5% (inactive).

`O=C(Nc1cccc([N+](=O)[O-])c1)N1CCCc2ccccc21`: the “activation” value is -14.3% (inactive).

As to `Cc1nc(Nc2ccc(Cl)cc2)c2oc3ccccc3c2n1`, the “activation” value was 0% (inactive).

For `O=C(Nc1ccc(N2CCCC2)cc1)c1ccc(Cl)cc1Cl`, the “activation” value is -6.77% (inactive).
